# Source: PubChem BioAssay (National Center for Advancing Translational Sciences (NCATS))
# Mito fusion yeast – inhibitors of mitochondrial division or activators of mitochondrial fusion. S. cerevisiae fusion-defective mutant growth rescue, CellTiterGlo 48 h. 320,000 tested, 0.23% active. AID 485298. Potency, µM (titrated, usually from 46.1 µM), without a hit: at the highest dose growth rescue (activation), actives largely listed as activators; also: % of control where 0% means no effect; nearly all actives have a fitted effect of over 45% in size
#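 Temperature-sensitive fusion-defective S. cerevisiae (e.g. fzo1-1, mgm1-5) were grown with compound in YPEG medium (3% ethanol, 3% glycerol) for 48 hours at 37C. Growth rescue was measured as viability by CellTiterGlo luminescence after 10 minutes at ambient.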
# TDP-43 yeast inh – rescues yeast growth from TDP-43 toxicity | Potency, µM (titrated, usually from 46.1 µM), for inactives: at the top dose growth rescue (activation), most hits filed as activators | AID 652104 | 410,000 tested, 1.8% active | TDP-43 expressing yeast growth rescue, BacTiter-Glo, 24 h; also: % of control where 0% means no effect; nearly all actives have a fitted effect of over 50% in size
#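 Cell-based yeast growth screen: TDP-43 expression induced in galactose, inoculum OD600=0.02 after raffinose pregrowth to mid-log. Read-out BacTiter-Glo luminescence at 24 hr, 30 deg C; inhibition of toxicity seen as signal increase.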
# Abeta rescue – restores growth of yeast expressing A-beta42 peptide; yeast expressing A-beta42, growth rescue, OD600, 48 h; response scale: 0% DMSO, 100% iron-clioquinol control; Potency, µM (highest dose often 46.1 µM), actives largely listed as activators; 410,000 tested, 0.063% active; AID 1347071; also: nearly all actives have a fitted effect of over 55% in size
#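 Yeast growth medium received pinned compounds, then yeast cells expressing toxic A-beta were added; plates incubated at 30 C for 48 hr. Growth read as absorbance at 600 nm, normalized to DMSO and equimolar FeCl3 plus clioquinol controls.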
# aSyn rescue – alpha-synuclein toxicity inhibition in yeast; Yeast expressing alpha-synuclein, growth rescue, BacTiter-Glo, 24 h; Potency, µM (top dose mostly 46.1 µM), inactives show top-dose growth rescue (activation), actives largely listed as activators; 370,000 tested, 0.14% active; AID 652106; also: % of control where 0% means no effect; nearly all actives have a fitted effect of over 65% in size
#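 Readout is rescue of growth in alpha-synuclein-expressing yeast, so inhibitors of toxicity appear as activators. Growth after 24 hr at 30 deg C in galactose medium is quantified by luminescence.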
# ERG Ets-DNA blk – blocks human ERG Ets domain binding to DNA | 370,000 tested, 0.028% active | Potency, µM (titrated, usually from 76.9 µM), for inactives: at the highest dose FP activity, negative = inhibition, actives largely listed as inhibitors | P11308 | fluorescence polarization, His-ERG Ets domain / labelled DNA; active = well fitted inhibition curve with a large enough effect in the polarisation, with a control signal flat; inconclusive = small, poorly fitted or top-dose-only effect, or effect the other way, or a change in a side signal; inactive = no such curve, though single readings can be large or run the other way; the % refers to the polarisation;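 also: polarization taken with two DNA probes labelled with fluorescein and Texas red; % of control where 0% means no effect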
# Target sequence (P11308 whole entry, looked up, the tested form may be a part): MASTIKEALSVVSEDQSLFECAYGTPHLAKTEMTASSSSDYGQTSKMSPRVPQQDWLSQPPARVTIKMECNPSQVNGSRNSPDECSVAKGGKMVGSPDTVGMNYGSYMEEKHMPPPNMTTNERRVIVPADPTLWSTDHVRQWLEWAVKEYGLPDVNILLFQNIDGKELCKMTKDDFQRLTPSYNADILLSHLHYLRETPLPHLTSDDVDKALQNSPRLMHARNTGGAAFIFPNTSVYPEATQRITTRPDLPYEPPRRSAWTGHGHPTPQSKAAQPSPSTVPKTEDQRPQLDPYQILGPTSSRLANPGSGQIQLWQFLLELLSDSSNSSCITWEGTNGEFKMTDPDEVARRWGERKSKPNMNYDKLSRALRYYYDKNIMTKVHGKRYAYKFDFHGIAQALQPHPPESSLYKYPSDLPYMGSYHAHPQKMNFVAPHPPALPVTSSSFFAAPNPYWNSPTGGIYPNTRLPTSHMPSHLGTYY
#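 His-tagged ERG Ets domain (1 uM in the protein solution; 300mM KCl, 50mM Tris-HCl, 1mM EDTA, 1mM DTT, pH 7.5) received compound, then a probe mix of 5 nM fluorescein-DNA and 100nM Texas-615-DNA. Fluorescence polarization was read for both dyes.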
# FUS suppressor – rescues growth of FUS-expressing yeast; Potency, µM (titrated, usually from 76.6 µM), hits mostly activators; S. cerevisiae FUS-expressing, growth rescue, OD600, 24 h; 390,000 tested, 0.24% active; AID 1347120;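 also: plate controls were DMSO vehicle for no effect and reference control for full effect; nearly all actives have a fitted effect of over 55% in size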
#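 Cultures pregrown in 2.5% raffinose medium are shifted to minimal medium containing 2% galactose to express toxic FUS. Compounds are tested at several concentrations. After 24hr at 30C, growth is quantified at 600 nm absorbance.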
# * hit, by the source's call; i = inactive; ? = inconclusive; . = no result given; ! = repeats disagree; [ ] = remark or other dose. Sampled rows, rich in hits. Any-hit rate of the full collection: about 2.2%. Unless noted, calls follow the shape of the dose curve; as a rule, active = well fitted curve in the direction sought with a large enough effect; inconclusive = small, poorly fitted or top-dose-only effect, or another doubt; inactive = no such curve, though single readings can be large; an effect the other way counts as inactive or inconclusive. Potency is read from the fitted curve at half-maximal effect.
SMILES,Mito fusion yeast,TDP-43 yeast inh,Abeta rescue,aSyn rescue,ERG Ets-DNA blk,FUS suppressor
COC(=O)c1ccccc1NC(=S)NC(=O)c1ccccc1,0.3%,?,i,-14.7%,-0.4%,i
O=C(COc1ccccc1)N(Cc1cccnc1)c1nc2ccc(Cl)cc2s1,.,15.8µM*,i,.,1.5%,i
COc1cc(OC)c(/C=C/c2cc3ccccc3c[n+]2C)c(OC)c1,.,.,.,-6.1%,.,.
CC(=O)c1cccc(NC(=O)Cn2c(=O)oc3cc(S(=O)(=O)NC4CCCC4)ccc32)c1,.,11.3%,i,.,-0.8%,i
O=[N+]([O-])c1ccc(CNc2ccc(F)cc2)s1,0.1%,12.6µM*,?,2.8%,5.1%,i
Cc1cccc(-n2cc(-c3ccccc3)c3c(NC4CCCC4)ncnc32)c1,.,20µM*,i,.,5.9%,i
CCc1ccc(OC(=O)CN2C(=O)c3ccccc3C2=O)cc1,-8.4%,15.8µM*,i,11.8%,-6.6%,i
CC(C)(C)c1ccc(C(=O)N2CCC2(C)C(=O)Nc2cccc3ncccc23)cc1 (configuration not stated),.,25.1µM*,i,10.6%,.,i
O=C(O/N=C(/c1ccccc1)c1ccncc1)c1cccc(F)c1,4.6%,14.1µM*,i,11.0%,-5.6%,i
CC1(C(=O)Nc2cnc3ccccc3c2)CCN1CCOc1ccccc1 (configuration not stated),.,16.3%,i,3.3%,.,i
O=C(Nc1ccc(F)cc1F)N1CCCC(c2nc(-c3ccc(F)cc3)no2)C1 (configuration not stated),12.9%,12.6µM*,i,0.2%,17.1%,?
O=C(CN1C(=O)COc2ccc(S(=O)(=O)NC3CCCC3)cc21)Nc1ccc(F)c(Cl)c1,.,-3.6%,i,.,-3.1%,20µM*
c1ccc(CSc2nnc(-c3cccs3)n2Cc2ccco2)cc1,23.4%,17.8µM*,i,12.8%,-5.9%,i
COc1ccc(N2C(=O)CC(N3CCC(O)(c4ccc(Br)cc4)CC3)C2=O)cc1 (configuration not stated),-15.6%,20µM*,i,8.9%,-8.6%,i
CC1=C(C(=O)Nc2cccnc2)C(c2ccc(C)cc2)n2nc(SCc3ccccc3F)nc2N1 (configuration not stated),.,5.4%,i,.,2.0%,i
CCCCCCN1C[C@H](n2cc(COC(=O)c3ccccc3)nn2)[C@@H](O)C[C@@H]1c1ccc(C)cc1,.,35.5µM*,i,-14.3%,.,?
CCC(=O)NC(=S)NNC(=O)c1ccc([N+](=O)[O-])cc1,-0.8%,?,i,9.5%,-7.6%,i
CCOC(=O)c1cc2ccccc2n1C1CCN(C)CC1,.,6.6%,i,0.8%,.,i
O=C(Nc1ccc(F)cc1)c1ccc2ncsc2c1,-47.5%,25.1µM*,i,-19.6%,-2.6%,i
O=C(Nc1cccc(C(F)(F)F)c1)c1cccc2c(-c3cccnc3)coc12,.,15.8µM*,i,-0.5%,.,i
O=C1N2CCc3ccccc3C2CS(=O)(=O)N1Cc1ccc(F)cc1 (configuration not stated),.,.,.,.,.,i
CCOC(=O)c1c(C)oc2ccc(N(C(=O)c3ccncc3)S(=O)(=O)c3ccc(F)cc3C)cc12,.,25.6%,i,.,?,?
COc1ccc(-n2nnnc2SCC(=O)NCCc2ccccc2)cc1OC,0.7%,-14.1%,i,-0.9%,14.5%,i
COCCCN1C(=O)[C@H](CC(=O)NCC23CC4CC(CC(C4)C2)C3)[C@]2(C(=O)OC)CCCCC=C12,.,.,.,.,.,i
Cc1ccc2c(CC(=O)Nc3ccc(S(=O)(=O)N4CCC(C)CC4)cc3)coc2c1,.,-3.9%,i,.,0.9%,?
SMILES,Mito fusion yeast,TDP-43 yeast inh,Abeta rescue,aSyn rescue,ERG Ets-DNA blk,FUS suppressor
C=C1C(=O)[C@]23C[C@H]1CCC2[C@@]1(C)C(C[C@@H]3O)[C@](C)(C(=O)OC)CC[C@@H]1O (some centres not stated),.,3.16µM*,i,-51.3%,.,i
O=C(Nc1ccc(Oc2ccccc2)cc1)c1csc(COCCO)n1,.,12.6µM*,i,3.2%,.,i
COc1ccc(-c2csc(C(C)(O)c3ccc(F)c(F)c3)n2)cc1OC (configuration not stated),.,22.4µM*,i,9.2%,.,i
Cc1ccccc1-c1nc(CN2CCC(C(=O)NCc3ccc(F)cc3)CC2)c(C)o1,.,2.0%,i,.,-1.0%,i
CCCCC(c1nnnn1CC1CCCO1)N1CCN(c2cc(Cl)ccc2C)CC1 (configuration not stated),1.3%,17.8µM*,i,-13.7%,-3.0%,.
CC1(C)CC2CC(C)(CN2C(=O)COC(=O)c2cc(Cl)cc(Cl)c2N)C1 (configuration not stated),6.8%,-10.2%,i,7.3%,-2.2%,i
COc1ccc(C2C(C(=O)Nc3cccnc3)=C(C)Nc3nc(SCc4ccccc4)nn32)cc1 (configuration not stated),.,12.1%,i,.,2.2%,i
Cc1ccc(/C=C/C(=O)N2CCC(c3nc4ccccc4o3)CC2)cc1,.,5.7%,i,.,-2.8%,i
N/C(=N\OC(=O)c1ccc2c(c1)OCO2)c1ccc(Cl)cc1,11.3%,3.16µM*,i,-41.2%,.,i
Cc1cccc(S(=O)(=O)NC(=O)C2(C)CCN2C(=O)c2ccccc2CCc2ccccc2)c1 (configuration not stated),.,15.8µM*,i,-14.8%,.,i
CC(CCc1ccccc1)NC(=O)Cn1c(=O)nc(-c2ccccc2)c2cc(Cl)ccc21 (configuration not stated),.,17.2%,i,.,-5.4%,i
CCC(=O)Nc1nc2ccccc2n1CCN1CCOCC1,-3.1%,-0.6%,i,3.1%,-1.1%,i
COc1cc(C2c3c(-c4c(C)cc(C)cc4O)n[nH]c3C(=O)N2Cc2ccco2)cc(OC)c1OC (configuration not stated),.,-2.2%,i,.,1.5%,i
Cc1cc(OCc2cc(C(=O)N(C)Cc3ccccn3)no2)cc(C)c1Cl,4.2%,?,?,4.8%,1.1%,?
CCOc1ccccc1NC(=O)c1cccc2ccccc12,-2.7%,7.94µM*,i,-0.8%,-2.3%,i
CC[C@@]1(c2ccccc2OC)ON(c2ccccc2C(F)(F)F)C1=O,-31.6%,17.8µM*,i,6.5%,0.3%,i
CCOc1cc(-c2ccc(OC(=O)c3ccc(C)cc3)c(OC)c2)cc(=O)c2c(C)oc(C)c12,.,17.8µM*,i,.,3.0%,?
O=C(CSCc1ccc(Cl)cc1)N1CCOCC1,1.0%,5.8%,i,0.6%,-1.4%,i
